For eight sequences, binding signal results are on record in article PMC7862700, “An all-to-all approach to the identification of sequence-specific readers for epigenetic DNA modifications on cytosine”.

Common to all, as to test: DAPPL (digital affinity profiling via proximity ligation, sequencing); 10 mM Tris-HCl pH 7.5, 50 mM NaCl, 1 mM DTT, 4% glycerol, room temperature, 30 min; GST-TFs on glutathione beads, 16-mer random dsDNA library, 0.1% formaldehyde crosslink after washing; high values mean tight binding
Common to all, as to conditions: protein: recombinant; tags: N-terminal GST; dsDNA, one strand shown

The target of assay [1] is T1, FLI1 (Homo sapiens, UniProt Q01543 1-452).
T1 sequence: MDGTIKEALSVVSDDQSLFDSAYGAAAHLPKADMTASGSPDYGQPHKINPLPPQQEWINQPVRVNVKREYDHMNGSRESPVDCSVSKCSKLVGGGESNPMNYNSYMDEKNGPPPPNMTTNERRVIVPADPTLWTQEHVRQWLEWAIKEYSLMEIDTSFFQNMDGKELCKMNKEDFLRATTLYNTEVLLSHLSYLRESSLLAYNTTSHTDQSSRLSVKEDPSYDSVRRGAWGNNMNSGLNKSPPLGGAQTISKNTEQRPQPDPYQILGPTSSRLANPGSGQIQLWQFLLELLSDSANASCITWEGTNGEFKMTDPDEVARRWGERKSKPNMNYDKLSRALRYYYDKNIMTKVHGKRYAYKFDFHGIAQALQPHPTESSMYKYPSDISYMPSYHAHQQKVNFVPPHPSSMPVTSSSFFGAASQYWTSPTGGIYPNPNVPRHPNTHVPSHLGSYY
In a few lines: (§1)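 Pools of DNA-barcoded human transcription factors, expressed in yeast as GST fusions on glutathione beads and combined with a tag-only sample, were incubated with 200 nmole of a 16-mer random double-stranded DNA library. Incubation took 30 min at room temperature in Tris/NaCl/DTT/glycerol buffer and was followed by washing, 0.1% formaldehyde crosslinking, proximity ligation (BsaI/T4 ligase, 1 h, 37 °C), PCR amplification and sequencing on an Illumina NextSeq500. Binding signal is the ratio of a hexamer's read frequency for a factor to its frequency for the tag-only sample.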

In assay [2] the target is T2, ELK1 (Homo sapiens, UniProt P19419 1-428).
T2 sequence: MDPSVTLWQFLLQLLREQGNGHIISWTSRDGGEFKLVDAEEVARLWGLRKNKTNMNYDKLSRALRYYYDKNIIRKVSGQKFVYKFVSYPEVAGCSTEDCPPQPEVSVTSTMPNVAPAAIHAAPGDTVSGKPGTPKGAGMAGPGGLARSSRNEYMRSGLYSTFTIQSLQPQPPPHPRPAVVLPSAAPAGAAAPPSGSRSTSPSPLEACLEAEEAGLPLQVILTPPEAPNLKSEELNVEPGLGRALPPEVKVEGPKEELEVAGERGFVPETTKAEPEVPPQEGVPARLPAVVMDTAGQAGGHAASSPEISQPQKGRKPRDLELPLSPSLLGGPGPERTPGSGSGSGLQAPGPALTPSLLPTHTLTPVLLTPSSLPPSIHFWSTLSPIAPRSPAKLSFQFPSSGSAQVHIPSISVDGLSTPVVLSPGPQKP
In a few lines: as §1

In assay [3] the target is T3, GABPA (Homo sapiens, UniProt Q06546 1-454).
T3 sequence: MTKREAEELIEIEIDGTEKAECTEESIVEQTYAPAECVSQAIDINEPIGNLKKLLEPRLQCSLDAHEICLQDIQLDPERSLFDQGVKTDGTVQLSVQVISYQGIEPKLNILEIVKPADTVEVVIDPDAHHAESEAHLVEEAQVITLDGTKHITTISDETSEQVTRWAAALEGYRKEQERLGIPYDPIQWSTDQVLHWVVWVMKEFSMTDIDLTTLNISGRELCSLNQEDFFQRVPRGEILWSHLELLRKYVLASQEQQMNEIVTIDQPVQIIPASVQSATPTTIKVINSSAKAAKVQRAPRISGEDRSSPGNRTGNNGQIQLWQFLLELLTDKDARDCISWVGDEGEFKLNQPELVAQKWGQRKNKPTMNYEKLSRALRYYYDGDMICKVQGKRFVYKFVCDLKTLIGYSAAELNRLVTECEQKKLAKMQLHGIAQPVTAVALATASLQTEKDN
Summed up: as §1

The target of assay [4] is T4, ERG (Homo sapiens, UniProt P11308 1-479).
T4 sequence: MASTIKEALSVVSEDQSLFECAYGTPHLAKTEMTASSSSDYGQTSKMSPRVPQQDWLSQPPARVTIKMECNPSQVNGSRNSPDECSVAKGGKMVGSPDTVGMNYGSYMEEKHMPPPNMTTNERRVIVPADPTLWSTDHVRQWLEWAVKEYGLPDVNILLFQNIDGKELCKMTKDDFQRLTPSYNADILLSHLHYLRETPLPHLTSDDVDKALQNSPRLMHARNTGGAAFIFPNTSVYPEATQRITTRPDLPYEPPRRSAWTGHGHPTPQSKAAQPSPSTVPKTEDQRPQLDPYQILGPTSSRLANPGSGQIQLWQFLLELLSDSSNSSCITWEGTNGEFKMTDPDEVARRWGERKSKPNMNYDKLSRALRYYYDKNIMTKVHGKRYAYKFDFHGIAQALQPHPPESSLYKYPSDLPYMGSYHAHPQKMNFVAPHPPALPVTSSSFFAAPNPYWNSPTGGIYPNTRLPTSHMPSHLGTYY
In a few lines: as §1

For assay [5], the target named is ELF1 (Homo sapiens, UniProt P32519 1-619). In a few lines: as §1
Chain of ELF1 (P32519 whole entry): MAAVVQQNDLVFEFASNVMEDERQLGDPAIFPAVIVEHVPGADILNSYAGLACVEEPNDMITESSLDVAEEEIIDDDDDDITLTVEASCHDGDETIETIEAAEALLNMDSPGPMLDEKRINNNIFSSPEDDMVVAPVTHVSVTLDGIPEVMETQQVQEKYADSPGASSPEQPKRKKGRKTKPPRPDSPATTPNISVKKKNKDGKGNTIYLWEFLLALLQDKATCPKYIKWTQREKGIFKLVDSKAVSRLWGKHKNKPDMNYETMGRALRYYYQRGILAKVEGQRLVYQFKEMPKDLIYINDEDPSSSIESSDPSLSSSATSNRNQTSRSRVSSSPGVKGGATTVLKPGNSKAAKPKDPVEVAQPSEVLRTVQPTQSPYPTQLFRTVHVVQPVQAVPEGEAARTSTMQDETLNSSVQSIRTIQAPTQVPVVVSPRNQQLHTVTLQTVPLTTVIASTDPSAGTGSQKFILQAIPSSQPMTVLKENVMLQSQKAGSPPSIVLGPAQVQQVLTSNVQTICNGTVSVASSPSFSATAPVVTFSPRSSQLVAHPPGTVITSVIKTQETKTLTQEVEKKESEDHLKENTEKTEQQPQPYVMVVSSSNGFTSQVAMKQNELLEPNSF
For assay [6], the target named is T5, EHF (Homo sapiens, UniProt Q9NZC4 1-300).
T5 sequence: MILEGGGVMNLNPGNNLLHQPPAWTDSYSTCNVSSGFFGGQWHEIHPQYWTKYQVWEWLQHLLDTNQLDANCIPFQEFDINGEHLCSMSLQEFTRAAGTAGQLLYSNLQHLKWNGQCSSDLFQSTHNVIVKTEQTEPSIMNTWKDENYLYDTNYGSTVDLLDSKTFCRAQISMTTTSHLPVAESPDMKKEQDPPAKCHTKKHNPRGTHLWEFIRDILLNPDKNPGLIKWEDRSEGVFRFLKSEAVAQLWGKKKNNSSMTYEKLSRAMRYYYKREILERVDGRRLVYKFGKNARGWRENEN
Summed up: as §1

Assay [7] addresses SPI1 (Homo sapiens, UniProt P17947 1-270). Summed up:
as §1

Assay [8] has as its target SPIB (Homo sapiens, UniProt Q01892 1-262). In a few lines:
as §1

Assay [9] has as its target T6, ELK3 (Homo sapiens, UniProt P41970 1-407).
T6 sequence: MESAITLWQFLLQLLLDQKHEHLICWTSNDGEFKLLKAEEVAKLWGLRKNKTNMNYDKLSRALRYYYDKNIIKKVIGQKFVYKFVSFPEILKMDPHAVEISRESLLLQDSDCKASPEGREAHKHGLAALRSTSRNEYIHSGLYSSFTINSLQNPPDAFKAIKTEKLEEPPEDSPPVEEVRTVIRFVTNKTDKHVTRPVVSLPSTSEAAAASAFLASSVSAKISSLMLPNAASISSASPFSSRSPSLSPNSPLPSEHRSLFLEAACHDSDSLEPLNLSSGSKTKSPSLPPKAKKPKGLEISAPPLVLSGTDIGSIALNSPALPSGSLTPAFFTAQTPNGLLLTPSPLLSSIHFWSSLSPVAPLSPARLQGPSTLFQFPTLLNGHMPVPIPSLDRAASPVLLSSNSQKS
In a few lines:
as §1

Chain of SPIB (Q01892 whole entry): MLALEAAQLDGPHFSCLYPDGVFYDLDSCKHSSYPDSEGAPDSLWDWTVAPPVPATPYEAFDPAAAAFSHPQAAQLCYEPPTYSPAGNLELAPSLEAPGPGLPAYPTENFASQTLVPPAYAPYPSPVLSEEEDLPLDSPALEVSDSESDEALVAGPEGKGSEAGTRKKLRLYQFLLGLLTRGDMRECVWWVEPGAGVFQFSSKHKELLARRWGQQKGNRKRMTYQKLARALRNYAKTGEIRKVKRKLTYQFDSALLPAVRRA

Turning to ATTTCT, the binding signal in assay [1] is 1.45 fold enrichment (6-mer frequency, TF over GST control); in assay [2], 1.51 fold enrichment (6-mer frequency, TF over GST control); in assay [3], 1.51 fold enrichment (6-mer frequency, TF over GST control); in assay [4], 1.5 fold enrichment (6-mer frequency, TF over GST control); in assay [5], 1.48 fold enrichment (6-mer frequency, TF over GST control); in [6], 1.3 fold enrichment (6-mer frequency, TF over GST control). Also, the binding signal was 1.47 fold enrichment (6-mer frequency, TF over GST control) in assay [7]; 1.43 fold enrichment (6-mer frequency, TF over GST control) in assay [8]; 1.32 fold enrichment (6-mer frequency, TF over GST control) in assay [9].
Consider AACTCA, for which the binding signal was 1.35 fold enrichment (6-mer frequency, TF over GST control) in assay [1]; 1.27 fold enrichment (6-mer frequency, TF over GST control) in [2]; 1.25 fold enrichment (6-mer frequency, TF over GST control) in assay [3]; 1.12 fold enrichment (6-mer frequency, TF over GST control) in [4]; 1.23 fold enrichment (6-mer frequency, TF over GST control) in [5]; 1.18 fold enrichment (6-mer frequency, TF over GST control) in assay [6]. Further, the binding signal in assay [7] was 1.25 fold enrichment (6-mer frequency, TF over GST control); in assay [8], 1.23 fold enrichment (6-mer frequency, TF over GST control); in assay [9], 1.36 fold enrichment (6-mer frequency, TF over GST control).
As to CTAACA, the binding signal is 1.28 fold enrichment (6-mer frequency, TF over GST control) in [1]; 1.24 fold enrichment (6-mer frequency, TF over GST control) in assay [2]; 1.16 fold enrichment (6-mer frequency, TF over GST control) in assay [3]; 1.21 fold enrichment (6-mer frequency, TF over GST control) in assay [4]; 1.25 fold enrichment (6-mer frequency, TF over GST control) in [5]; 1.21 fold enrichment (6-mer frequency, TF over GST control) in assay [6]. Also, the binding signal in assay [7] is 1.24 fold enrichment (6-mer frequency, TF over GST control); in assay [8], 1.17 fold enrichment (6-mer frequency, TF over GST control); in assay [9], 1.15 fold enrichment (6-mer frequency, TF over GST control).
On to TACTTG, for which the binding signal in [1] is 1.39 fold enrichment (6-mer frequency, TF over GST control); in assay [2] it was 1.39 fold enrichment (6-mer frequency, TF over GST control); in assay [3], 1.34 fold enrichment (6-mer frequency, TF over GST control); in [4], 1.18 fold enrichment (6-mer frequency, TF over GST control); in assay [5], 1.32 fold enrichment (6-mer frequency, TF over GST control); in [6], 1.32 fold enrichment (6-mer frequency, TF over GST control). Further, the binding signal in [7] is 1.27 fold enrichment (6-mer frequency, TF over GST control); in assay [8] it was 1.44 fold enrichment (6-mer frequency, TF over GST control); in assay [9], 1.35 fold enrichment (6-mer frequency, TF over GST control).
In the case of TCATAT, the binding signal in [1] was 1.21 fold enrichment (6-mer frequency, TF over GST control); in [2], 1.2 fold enrichment (6-mer frequency, TF over GST control); in assay [3], 1.26 fold enrichment (6-mer frequency, TF over GST control); in assay [4] it was 1.2 fold enrichment (6-mer frequency, TF over GST control); in assay [5], 1.29 fold enrichment (6-mer frequency, TF over GST control); in assay [6] it was 1.24 fold enrichment (6-mer frequency, TF over GST control). Also, the binding signal is 1.18 fold enrichment (6-mer frequency, TF over GST control) in assay [7]; 1.4 fold enrichment (6-mer frequency, TF over GST control) in assay [8]; 1.17 fold enrichment (6-mer frequency, TF over GST control) in assay [9].
For TTTCGT, the binding signal in assay [1] is 1.31 fold enrichment (6-mer frequency, TF over GST control); in assay [2] it was 1.38 fold enrichment (6-mer frequency, TF over GST control); in [3], 1.37 fold enrichment (6-mer frequency, TF over GST control); in assay [4], 1.23 fold enrichment (6-mer frequency, TF over GST control); in [5], 1.41 fold enrichment (6-mer frequency, TF over GST control); in assay [6], 1.46 fold enrichment (6-mer frequency, TF over GST control). Besides, the binding signal in assay [7] is 1.27 fold enrichment (6-mer frequency, TF over GST control); in assay [8] it was 1.47 fold enrichment (6-mer frequency, TF over GST control); in assay [9] it was 1.25 fold enrichment (6-mer frequency, TF over GST control).
Consider TGATGC, for which the binding signal is 1.49 fold enrichment (6-mer frequency, TF over GST control) in [1]; 1.63 fold enrichment (6-mer frequency, TF over GST control) in assay [2]; 1.65 fold enrichment (6-mer frequency, TF over GST control) in assay [3]; 1.4 fold enrichment (6-mer frequency, TF over GST control) in assay [4]; 1.64 fold enrichment (6-mer frequency, TF over GST control) in [5]; 1.58 fold enrichment (6-mer frequency, TF over GST control) in assay [6]. In addition, the binding signal was 1.42 fold enrichment (6-mer frequency, TF over GST control) in assay [7]; 1.47 fold enrichment (6-mer frequency, TF over GST control) in assay [8]; 1.72 fold enrichment (6-mer frequency, TF over GST control) in assay [9].
As for ATCTAT, the binding signal in [1] is 1.15 fold enrichment (6-mer frequency, TF over GST control); in assay [2], 1.14 fold enrichment (6-mer frequency, TF over GST control); in assay [3], 1.17 fold enrichment (6-mer frequency, TF over GST control); in assay [4] it was 1.09 fold enrichment (6-mer frequency, TF over GST control); in [5] it was 1.16 fold enrichment (6-mer frequency, TF over GST control); in assay [6], 1.12 fold enrichment (6-mer frequency, TF over GST control). Also, the binding signal in assay [7] is 1.09 fold enrichment (6-mer frequency, TF over GST control); in assay [8], 1.15 fold enrichment (6-mer frequency, TF over GST control); in assay [9], 1.13 fold enrichment (6-mer frequency, TF over GST control).
